In PubChem BioAssay AID1159580 (chemical genetic matrix, 2015):
Values joined by “and” are separate entries in the source; they are usually repeats but may differ in a detail not shown here. Identical values can stand only once. Out of some 5,500 compounds screened, about 2,000 (36%) were called active. About 18% were inconclusive and are not listed. Cut-off read from the data, not from the text of the source: active = normalized growth mostly below about 0.91 (no sharp cut-off); inconclusive = no clear call, values can overlap the other calls; inactive = mostly above about 0.92. This is one part of the list.

Assay: chemical genetic growth profiling, strain panel (AID 1159580);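 note: tested at 20 µM; growth read once vehicle control cultures reached saturation at 30 °C; 1 = growth at the plate median or of vehicle wells; lower values mean less growth of the strain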
Details: growth OD

Measured: normalized growth

NCCNC(=O)c1ccc(Cl)cc1
inactive: S. cerevisiae deletion strains, locus YAL040C, strain CLN3, hits give low values 1.07 | S. cerevisiae deletion strains, locus YBR021W, strain FUR4, hits give low values 0.997 | S. cerevisiae deletion strains, locus YBR229C, strain ROT2, hits give low values 0.994 | S. cerevisiae deletion strains, locus YCL029C, strain bik1, hits give low values 0.986 | S. cerevisiae deletion strains, locus YCL061C, strain MRC1 (second series), hits give low values 0.997 | S. cerevisiae deletion strains, locus YDL035C, strain GPR1, hits give low values 0.997 | S. cerevisiae deletion strains, locus YDL074C, strain BRE1, hits give low values 1.05 | S. cerevisiae deletion strains, locus YDL101C, strain DUN1, hits give low values 0.994 | S. cerevisiae deletion strains, locus YDL134C, strain PPH21, hits give low values 0.98 | S. cerevisiae deletion strains, locus YDL185W, strain tfp1, hits give low values 0.984 | S. cerevisiae deletion strains, locus YDL192W, strain arf1, hits give low values 0.973 | S. cerevisiae deletion strains, locus YDR101C, strain arx1, hits give low values 1.03 | S. cerevisiae deletion strains, locus YDR150W, strain NUM1, hits give low values 0.998 and 0.995 | S. cerevisiae deletion strains, locus YDR162C, strain NBP2, hits give low values 0.984 | S. cerevisiae deletion strains, locus YDR318W, strain mcm21, hits give low values 0.987 | S. cerevisiae deletion strains, locus YDR363W, strain ESC2, hits give low values 1.01 | S. cerevisiae deletion strains, locus YDR388W, hits give low values 0.98 | S. cerevisiae deletion strains, locus YDR502C, strain sam2, hits give low values 1 | S. cerevisiae deletion strains, locus YEL061C, strain CIN8, hits give low values 0.99 | S. cerevisiae deletion strains, locus YER002W, strain NOP16, hits give low values 1.02 | S. cerevisiae deletion strains, locus YER110C, hits give low values 0.959 | S. cerevisiae deletion strains, locus YER155C, strain BEM2, hits give low values 0.999 | S. cerevisiae deletion strains, locus YER167W, strain BCK2, hits give low values 0.99 | S. cerevisiae deletion strains, locus YGL078C, strain dbp3, hits give low values 0.961 | S. cerevisiae deletion strains, locus YGL086W, strain mad1, hits give low values 1.01 | S. cerevisiae deletion strains, locus YGL248W, strain PDE1, hits give low values 0.996 | S. cerevisiae deletion strains, locus YGR078C, strain PAC10, hits give low values 1.03 and 0.988 | S. cerevisiae deletion strains, locus YGR135W, strain pre9, hits give low values 0.948 | S. cerevisiae deletion strains, locus YGR252W, strain gcn5, hits give low values 0.931 | S. cerevisiae deletion strains, locus YHR030C, strain SLT2, hits give low values 0.987 | S. cerevisiae deletion strains, locus YHR079C, strain IRE1 (second series), hits give low values 0.991 | S. cerevisiae deletion strains, locus YHR094C, strain hxt1, hits give low values 0.986 | S. cerevisiae deletion strains, locus YHR129C, strain ARP1, hits give low values 0.998 | S. cerevisiae deletion strains, locus YHR200W, strain rpn10, hits give low values 0.983 | S. cerevisiae deletion strains, locus YIL066C, strain RNR3, hits give low values 0.998 | S. cerevisiae deletion strains, locus YIL073C, strain SPO22, hits give low values 0.94 | S. cerevisiae deletion strains, locus YIL125W, strain kgd1, hits give low values 0.988 | S. cerevisiae deletion strains, locus YIR030C, strain dcg1, hits give low values 0.982 | S. cerevisiae deletion strains, locus YJL095W, strain BCK1, hits give low values 1.02 | S. cerevisiae deletion strains, locus YJL134W, strain LCB3, hits give low values 0.991 | S. cerevisiae deletion strains, locus YJL168C, strain set2, hits give low values 0.984 | S. cerevisiae deletion strains, locus YJL187C, strain SWE1 (second series), hits give low values 1 | S. cerevisiae deletion strains, locus YJR043C, strain POL32, hits give low values 1.02 | S. cerevisiae deletion strains, locus YJR075W, strain HOC1, hits give low values 0.999 | S. cerevisiae deletion strains, locus YKL009W, strain mrt4, hits give low values 0.969 | S. cerevisiae deletion strains, locus YKL068W, hits give low values 0.989 | S. cerevisiae deletion strains, locus YKL085W, strain MDH1 (second series), hits give low values 1 | S. cerevisiae deletion strains, locus YKL085W, strain MDH1, hits give low values 1 | S. cerevisiae deletion strains, locus YKL190W, strain CNB1, hits give low values 0.998 | S. cerevisiae deletion strains, locus YKR001C, strain vps1, hits give low values 0.993 | S. cerevisiae deletion strains, locus YLR039C, strain RIC1, hits give low values 1.04 | S. cerevisiae deletion strains, locus YLR058C, strain SHM2, hits give low values 0.988 | S. cerevisiae deletion strains, locus YLR102C, strain apc9, hits give low values 0.976 | S. cerevisiae deletion strains, locus YLR262C, strain YPT6, hits give low values 0.996 | S. cerevisiae deletion strains, locus YLR268W, strain sec22, hits give low values 0.992 | S. cerevisiae deletion strains, locus YLR330W, strain CHS5, hits give low values 0.999 | S. cerevisiae deletion strains, locus YLR342W, strain FKS1 (second series), hits give low values 0.984 | S. cerevisiae deletion strains, locus YLR371W, strain rom2, hits give low values 0.991 | S. cerevisiae deletion strains, locus YLR418C, strain cdc73, hits give low values 0.975 | S. cerevisiae deletion strains, locus YML016C, strain PPZ1, hits give low values 0.991 | S. cerevisiae deletion strains, locus YML032C, strain rad52, hits give low values 0.984 | S. cerevisiae deletion strains, locus YML124C, strain tub3, hits give low values 0.99 | S. cerevisiae deletion strains, locus YMR078C, strain ctf18, hits give low values 0.967 | S. cerevisiae deletion strains, locus YMR223W, strain ubp8, hits give low values 0.958 | S. cerevisiae deletion strains, locus YMR263W, strain SAP30, hits give low values 1.01 and 0.997 | S. cerevisiae deletion strains, locus YMR307W, strain GAS1, hits give low values 0.984 and 0.965 | S. cerevisiae deletion strains, locus YNL067W, strain RPL9B, hits give low values 1.01 | S. cerevisiae deletion strains, locus YNL128W, strain TEP1, hits give low values 0.984 and 0.991 | S. cerevisiae deletion strains, locus YNL175C, strain NOP13, hits give low values 0.99 | S. cerevisiae deletion strains, locus YNL197C, strain WHI3, hits give low values 0.992 | S. cerevisiae deletion strains, locus YNL224C, strain SQS1, hits give low values 0.999 | S. cerevisiae deletion strains, locus YNL233W, strain BNI4, hits give low values 1.02 | S. cerevisiae deletion strains, locus YNL250W, strain rad50, hits give low values 0.942 | S. cerevisiae deletion strains, locus YNL271C, strain bni1, hits give low values 0.983 | S. cerevisiae deletion strains, locus YNL298W, strain CLA4, hits give low values 0.96 | S. cerevisiae deletion strains, locus YNL307C, strain MCK1, hits give low values 0.981 | S. cerevisiae deletion strains, locus YNL322C, strain KRE1, hits give low values 1.01 | S. cerevisiae deletion strains, locus YNR052C, strain pop2, hits give low values 0.974 | S. cerevisiae deletion strains, locus YOL006C, strain TOP1, hits give low values 1.08 | S. cerevisiae deletion strains, locus YOL012C, strain htz1 1.91 | S. cerevisiae deletion strains, locus YOL147C, strain pex11, hits give low values 0.985 | S. cerevisiae deletion strains, locus YOR061W, strain CKA2, hits give low values 0.992 | S. cerevisiae deletion strains, locus YOR069W, strain VPS5, hits give low values 0.984 | S. cerevisiae deletion strains, locus YOR083W, strain WHI5 (second series), hits give low values 0.99 | S. cerevisiae deletion strains, locus YOR136W, strain idh2, hits give low values 0.993 | S. cerevisiae deletion strains, locus YOR144C, strain elg1, hits give low values 0.983 | S. cerevisiae deletion strains, locus YOR184W, strain ser1, hits give low values 0.968 | S. cerevisiae deletion strains, locus YOR316C, strain cot1, hits give low values 0.981 | S. cerevisiae deletion strains, locus YPL055C, strain LGE1, hits give low values 1.01 | S. cerevisiae deletion strains, locus YPL241C, strain CIN2, hits give low values 0.997 | S. cerevisiae deletion strains, locus YPR119W, strain clb2, hits give low values 0.977 | S. cerevisiae deletion strains, locus YPR141C, strain kar3, hits give low values 0.978 | S. cerevisiae deletion strains, locus YPR163C, strain tif3, hits give low values 0.987 | S. cerevisiae deletion strains, locus YPR167C, strain met16, hits give low values 0.973 | S. cerevisiae deletion strains, strain wtn01, hits give low values 0.968 | S. cerevisiae strains, strain wild type, hits give low values 0.998
